According to the supplement of paper PMC9801561:
± gives the standard deviation of the averaged measurements.

Assays:
[1] = test system: Escherichia coli Nissle 1917; assay: area under OmniLog respiration curve over 48 h (OmniLog units x h); higher = more growth / nutrient utilisation; extreme values may be limits of the assay; conditions: incubation: 48 h, 37 °C
[2] = test system: Escherichia coli Nissle 1917; assay: DuctApe activity index of respiration/growth curve (0 no growth to 9 maximum) (index 0-9); higher = more growth / nutrient utilisation, active = 3 or more; extreme values may be limits of the assay; conditions: incubation: 48 h, 37 °C
[3] = nutrient role: sole nitrogen source (pyruvate carbon)
[4] = nutrient role: sole phosphorus source (pyruvate carbon)
[5] = nutrient role: C-Source, carbohydrate
[6] = nutrient role: sole sulfur source (pyruvate carbon)
[7] = nutrient role: C-Source, carboxylic acid
[8] = nutrient role: C-Source, amino acid
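Throughout, for DuctApe activity index of respiration/growth curve (0 no growth to 9 maximum): biolog PM4 phosphorus and sulfur plates, tetrazolium violet dye reduction read in the OmniLog every 15 min, kinetic curves scored by DuctApe, each plate run in triplicate.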

## CCCCN [N-Butylamine]
[1]; [3]
  area under OmniLog respiration curve: 5.65 ± 1.6
[2]; [3]
  DuctApe activity index: 0 (inactive)

## Nc1nc2c(ncn2[C@@H]2O[C@H](CO)[C@@H](O)[C@H]2OP(=O)(O)O)c(=O)[nH]1 [Guanosine 2`-Monophosphate]
[1]; [4]
  area under OmniLog respiration curve: 9820 ± 820
[2]; [4]
  DuctApe activity index: 9 (active)

## OCC(O)CO [Glycerol]
[1]; [5]
  area under OmniLog respiration curve: 7310 ± 730
[2]; [5]
  DuctApe activity index: 7.67 (active)

## O=C1NC(=O)C(=O)N1 [Parabanic acid]
[1]; [3]
  area under OmniLog respiration curve: 556 ± 610
[2]; [3]
  DuctApe activity index: 1.33 (inactive)

## C[C@H](CCC(=O)NCCS(=O)(=O)O)[C@H]1CC[C@H]2[C@@H]3[C@H](O)C[C@@H]4C[C@H](O)CC[C@]4(C)[C@H]3C[C@H](O)[C@]12C [Taurocholic acid]
[1]; [6]
  area under OmniLog respiration curve: 2500 ± 890
[2]; [6]
  DuctApe activity index: 4 (active)

## NC(=O)CCCCC1CCSS1 (racemic) [DL-Lipoamide]
[1]; [6]
  area under OmniLog respiration curve: 561 ± 220
[2]; [6]
  DuctApe activity index: 1 (inactive)

## Nc1ccn([C@@H]2O[C@H](COP(=O)(O)O)[C@@H](O)[C@H]2O)c(=O)n1 [Cytidine 5`-Monophosphate]
[1]; [4]
  area under OmniLog respiration curve: 8880 ± 960
[2]; [4]
  DuctApe activity index: 8.67 (active)

## O=C(O)c1ccc(O)cc1 [4-Hydroxybenzoic acid]
[1]; [7]
  area under OmniLog respiration curve: 4.72
[2]; [7]
  DuctApe activity index: 0 (inactive)

## NCCS(=O)(=O)O [Taurine]
[1]; [6]
  area under OmniLog respiration curve: 7830 ± 160
[2]; [6]
  DuctApe activity index: 8 (active)

## O=C(O)[C@@H]1C[C@@H](O)CN1 [Hydroxy-L-Proline]
[1]; [8]
  area under OmniLog respiration curve: 94.1 ± 78
[2]; [8]
  DuctApe activity index: 0 (inactive)

## COC(=O)[C@@H](C)O [D-Lactic acid Methyl Ester]
[1]; nutrient role: C-Source, ester
  area under OmniLog respiration curve: 7990 ± 370
[2]; nutrient role: C-Source, ester
  DuctApe activity index: 8 (active)
